From PubChem BioAssay (EPA / NIEHS) come the findings set out here.

Calls of active or inactive are those of the source. Rule for the calls: active = hit-call score of the fitted dose curve at least 0.9, where 1 is the maximum; inactive = score below 0.9.

Test [1] can be described thus: ATG_E_Box_CIS: Attagene CIS-FACTORIAL HepG2 Assay for human Enhancer Box (E-box) (AID 2282936). Particulars: HepG2 E-box cis-reporter transcription, actives raise or lower the signal. A digest of the protocol: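 DMSO served as negative control and baseline for bidirectional fitting. Human hepatoma HepG2 cells, transiently transfected with cis-reporter constructs, were dosed 24 h; reporter mRNA read by RT-PCR and capillary electrophoresis.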

Test [2] is described as follows: ATG_M_61_CIS: Attagene CIS-FACTORIAL HepG2 Assay for M61 Transcription Factor (Internal Marker) (AID 2282937). Particulars: HepG2 Attagene CIS-FACTORIAL M61 internal marker reporter; actives raise or lower the signal. A digest of the protocol: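 This endpoint serves as an internal background control within a multiplexed HepG2 cis-reporter panel. Cells are exposed for 24 h; reporter mRNA is amplified, fluorescently labelled and sized by capillary electrophoresis, with DMSO as negative control.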

A short description of test [3]: ATG_EGR_CIS: Attagene CIS-FACTORIAL HepG2 Assay for human Early Growth Response 1 (EGR1) (AID 2282938). Particulars: HepG2 Attagene CIS-FACTORIAL EGR reporter mRNA; actives raise or lower the signal. A digest of the protocol: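 HepG2, transient MRTU transfection (cis promoters), 24 h compound. RNA → RT (oligo-dT) → PCR → 6-FAM labelling → HpaI cut → CE fluorescence. Bidirectional fit, DMSO baseline.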

The nature of test [4]: ATG_M_19_CIS: Attagene CIS-FACTORIAL HepG2 Assay for M19 Transcription Factor (Internal Marker) (AID 2282939). The settings on record: HepG2 Attagene CIS-FACTORIAL M19 internal marker reporter; actives raise or lower the signal. The essentials: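 Signals come from fluorescence of labelled reporter-specific PCR fragments resolved by capillary electrophoresis, following 24 h treatment of HepG2 cells transfected with cis-promoter reporter units; activity was fitted in both directions relative to DMSO.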

Test [5] is described as follows: ATG_ERE_CIS: Attagene CIS-FACTORIAL HepG2 Assay for Estrogen Response Element (ERE) (AID 2282940). The settings on record: HepG2 ERE cis-reporter, Attagene RNA transcript; actives raise or lower the signal. The essentials:
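Fluorescence of capillary-separated, FAM-labelled reporter cDNA fragments indicates reporter mRNA levels in HepG2 cells exposed to chemicals for 24 h. Transient transfection with cis-regulated units; data fitted in both directions against DMSO.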

Test [6] in a line: ATG_Ets_CIS: Attagene CIS-FACTORIAL HepG2 Assay for human Erythroblast Transformation Specific (ETS) (AID 2282941). The settings on record: HepG2 ETS cis-reporter transcription, actives raise or lower the signal. A digest of the protocol: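 Steps: transfect HepG2 with multiple reporter units; treat compound 24 h; isolate RNA, DNase-treat, reverse-transcribe; PCR-amplify, label with 6-FAM, digest with HpaI; separate by capillary electrophoresis. Activity fitted both directions versus DMSO.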

For test [7], the target named is Hepatocyte nuclear factor 3-beta (Homo sapiens) (UniProt Q9Y261). The test is described as follows: ATG_FoxA2_CIS: Attagene CIS-FACTORIAL HepG2 Assay for human Forkhead box A2 (FOXA2) (AID 2282942). Particulars: HepG2 cis-reporter transcription factor activity, 24 h; actives raise or lower the signal. A digest of the protocol:
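Cells: HepG2, transient multiplex reporter transfection. Exposure 24 h. Detection: reporter-specific RT-PCR, fluorescent labelling, restriction digest, capillary electrophoresis. Analysis: bidirectional curve fit, DMSO as negative control.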

The nature of test [8]: ATG_FoxO_CIS: Attagene CIS-FACTORIAL HepG2 Assay for human Forkhead box O (FoxO) (AID 2282943). Particulars: HepG2 Attagene cis-reporter, FoxO element, mRNA; actives raise or lower the signal. The essentials: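 HepG2, transient MRTU transfection (cis element, endogenous TFs). Dose 24 h. TriZol RNA → oligo(dT) RT → PCR → 6-FAM primer extension → HpaI cut → CE. Gain/loss vs DMSO.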

The nature of test [9]: ATG_GATA_CIS: Attagene CIS-FACTORIAL HepG2 Assay for human GATA Binding Protein (AID 2282944). Particulars: HepG2 GATA cis-element reporter, Attagene multiplex mRNA; actives raise or lower the signal. A digest of the protocol:
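After transfecting HepG2 cells with multiple cis-regulated reporter units, chemicals are dosed for 24 h; isolated RNA undergoes RT-PCR and fluorescent labeling before capillary electrophoresis, with activity expressed against DMSO.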

A short description of test [10]: ATG_GLI_CIS: Attagene CIS-FACTORIAL HepG2 Assay for human Zinc Finger Protein GLI1 (AID 2282945). Particulars: HepG2, Attagene cis-factorial reporter mRNA, GLI element; actives raise or lower the signal. A digest of the protocol: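 Bidirectional curve fits relative to DMSO, using reporter mRNA levels from RT-PCR plus capillary electrophoresis. Cells were HepG2 transiently carrying cis-regulated reporter constructs, harvested 24 h after dosing.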

Test [11] in a line: ATG_GRE_CIS: Attagene CIS-FACTORIAL HepG2 Assay for human Glucocorticoid Response Elements (GRE) (AID 2282947). The settings on record: HepG2 GRE cis-reporter, Attagene multiplex mRNA; actives raise or lower the signal. The essentials:
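Assay uses human hepatoma HepG2 cells transfected with cis-promoter reporter units, exposed 24 h. mRNA from reporters detected by RT-PCR plus capillary electrophoresis; DMSO serves as negative control and baseline.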

Test [12] is described as follows: ATG_ISRE_CIS: Attagene CIS-FACTORIAL HepG2 Assay for human Interferon Regulatory Factor 1 (IRF1) binding to an Interferon-Stimulated Response Element (ISRE) (AID 2282948). The settings on record: HepG2 ISRE cis-reporter (Attagene), mRNA transcription readout; actives raise or lower the signal. The essentials: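 Transfected HepG2 (multiple reporter transcription units, cis elements) dosed 24 h. RNA → oligo(dT) RT → PCR → 6-FAM primer extension → HpaI → CE. DMSO = negative control/baseline.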

Test [13] can be described thus: ATG_M_32_CIS: Attagene CIS-FACTORIAL HepG2 Assay for M32 Transcription Factor (Internal Marker) (AID 2282949).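 Note: background control marker of the multiplexed CIS panel rather than a real target.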 The settings on record: HepG2 Attagene cis-factorial M32 reporter, mRNA; actives raise or lower the signal. The essentials: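 Internal background marker read-out: RT-PCR/capillary electrophoresis fluorescence of reporter transcripts from transiently transfected HepG2 cells after 24 h chemical exposure. Activity fitted bidirectionally relative to DMSO negative control.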

Test [14] can be described thus: ATG_M_06_CIS: Attagene CIS-FACTORIAL HepG2 Assay for M06 Transcription Factor (Internal Marker) (AID 2282950). The settings on record: HepG2 Attagene CIS-FACTORIAL M06 internal marker reporter; actives raise or lower the signal. A digest of the protocol:
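HepG2 liver cells, 24 h exposure. Reporter transcripts from transfected cis-element constructs quantified by RT-PCR/capillary electrophoresis fluorescence. Bidirectional curve fit against DMSO.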

Test [15] deals with Hypoxia-inducible factor 1-alpha (Homo sapiens) (UniProt Q16665). Briefly: ATG_HIF1a_CIS: Attagene CIS-FACTORIAL HepG2 Assay for human Hypoxia Inducible Factor 1 (HIF1A) (AID 2282951). Particulars: HepG2 Attagene cis-factorial HIF1a reporter transcription; actives raise or lower the signal. The essentials:
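HepG2, transient cis-reporter library, 24 h dosing. RNA → RT (oligo dT) → PCR → 6-FAM primer extension → HpaI → CE. Bidirectional curve fit vs DMSO.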

Test [16] has as its target Hepatocyte nuclear factor 6 (Homo sapiens) (UniProt Q9UBC0). Briefly: ATG_HNF6_CIS: Attagene CIS-FACTORIAL HepG2 Assay for human Hepatocyte Nuclear Factor 6 (HNF6) (AID 2282952). The settings on record: HepG2 Attagene cis-factorial HNF6 reporter transcription; actives raise or lower the signal. A digest of the protocol:
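Cells are HepG2 carrying transiently transfected cis-promoter reporter units. Treatment lasts 24 h, after which reporter transcripts are reverse-transcribed, amplified, FAM-labelled and sized by capillary electrophoresis. DMSO serves as baseline.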

Test [17] concerns the target Heat shock factor protein 1 (Homo sapiens) (UniProt Q00613). The test is described as follows: ATG_HSE_CIS: Attagene CIS-FACTORIAL HepG2 Assay for human Heat Shock Transcription Factor 1 (HSE) (AID 2282953). Particulars: HepG2 HSE cis-reporter, Attagene RNA transcription; actives raise or lower the signal. A digest of the protocol:
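Endogenous transcription factor activity captured via cis-promoter reporter units transfected into HepG2; treatment lasted 24 h. Fluorescence intensity of reporter fragments analysed with bidirectional curve fitting, DMSO baseline.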

Test [18] is described as follows: ATG_MRE_CIS: Attagene CIS-FACTORIAL HepG2 Assay for human Metal Responsive Element (MRE) (AID 2282954). The settings on record: HepG2 MRE cis-reporter transcription, Attagene multiplex; actives raise or lower the signal. The essentials:
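After a 24 h chemical exposure, transiently transfected HepG2 cells yield RNA whose reporter sequences are amplified, FAM-labelled and sized by capillary electrophoresis. Curves are fitted bidirectionally relative to DMSO.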

Test [19] is described as follows: ATG_PBREM_CIS: Attagene CIS-FACTORIAL HepG2 Assay for human Phenobarbital-responsive Enhancer Module (PBREM) (AID 2282955). Particulars: HepG2 PBREM cis-reporter, Attagene multiplexed transcription; actives raise or lower the signal. A digest of the protocol:
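HepG2, transient MRTU transfection, 24 h dosing; RNA → oligo(dT) RT → PCR → 6-FAM extension → HpaI → CE. Bidirectional fit vs DMSO.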

Chain of Hepatocyte nuclear factor 3-beta (Homo sapiens) (Q9Y261 whole entry, looked up): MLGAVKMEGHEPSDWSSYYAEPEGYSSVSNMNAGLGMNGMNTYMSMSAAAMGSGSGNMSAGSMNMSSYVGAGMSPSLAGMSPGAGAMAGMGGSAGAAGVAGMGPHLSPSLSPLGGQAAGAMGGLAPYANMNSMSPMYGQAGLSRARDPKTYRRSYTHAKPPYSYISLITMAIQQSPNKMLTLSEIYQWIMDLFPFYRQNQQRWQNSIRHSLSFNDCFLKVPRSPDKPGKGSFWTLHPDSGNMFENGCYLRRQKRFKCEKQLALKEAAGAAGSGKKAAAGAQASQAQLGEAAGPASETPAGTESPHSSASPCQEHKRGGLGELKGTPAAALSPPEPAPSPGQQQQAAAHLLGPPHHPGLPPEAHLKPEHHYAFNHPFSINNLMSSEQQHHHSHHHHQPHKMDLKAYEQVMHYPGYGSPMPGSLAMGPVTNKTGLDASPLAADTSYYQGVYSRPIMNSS
Chain of Hypoxia-inducible factor 1-alpha (Homo sapiens) (Q16665 whole entry, looked up): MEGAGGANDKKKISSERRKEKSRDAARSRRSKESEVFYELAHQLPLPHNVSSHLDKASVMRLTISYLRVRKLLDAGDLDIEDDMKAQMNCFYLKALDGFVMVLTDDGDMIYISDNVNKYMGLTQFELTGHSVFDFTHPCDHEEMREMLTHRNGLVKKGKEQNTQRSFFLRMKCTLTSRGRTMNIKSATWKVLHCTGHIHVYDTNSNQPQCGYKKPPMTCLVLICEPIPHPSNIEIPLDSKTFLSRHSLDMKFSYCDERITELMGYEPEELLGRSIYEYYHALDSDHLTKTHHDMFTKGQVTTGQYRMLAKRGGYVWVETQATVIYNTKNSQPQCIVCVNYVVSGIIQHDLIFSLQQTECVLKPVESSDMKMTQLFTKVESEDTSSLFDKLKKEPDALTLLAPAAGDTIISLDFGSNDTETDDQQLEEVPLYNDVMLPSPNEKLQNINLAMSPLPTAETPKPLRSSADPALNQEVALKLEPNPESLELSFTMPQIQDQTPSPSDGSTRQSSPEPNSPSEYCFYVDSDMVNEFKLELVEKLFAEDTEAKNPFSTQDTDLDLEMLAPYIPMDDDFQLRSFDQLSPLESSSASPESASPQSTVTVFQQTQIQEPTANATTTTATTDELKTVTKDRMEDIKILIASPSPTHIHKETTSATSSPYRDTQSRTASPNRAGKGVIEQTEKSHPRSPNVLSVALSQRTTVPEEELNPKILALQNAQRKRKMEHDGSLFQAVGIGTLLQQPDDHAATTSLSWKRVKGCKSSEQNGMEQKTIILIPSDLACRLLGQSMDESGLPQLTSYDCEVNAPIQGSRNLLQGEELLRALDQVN
Chain of Hepatocyte nuclear factor 6 (Homo sapiens) (Q9UBC0 whole entry, looked up): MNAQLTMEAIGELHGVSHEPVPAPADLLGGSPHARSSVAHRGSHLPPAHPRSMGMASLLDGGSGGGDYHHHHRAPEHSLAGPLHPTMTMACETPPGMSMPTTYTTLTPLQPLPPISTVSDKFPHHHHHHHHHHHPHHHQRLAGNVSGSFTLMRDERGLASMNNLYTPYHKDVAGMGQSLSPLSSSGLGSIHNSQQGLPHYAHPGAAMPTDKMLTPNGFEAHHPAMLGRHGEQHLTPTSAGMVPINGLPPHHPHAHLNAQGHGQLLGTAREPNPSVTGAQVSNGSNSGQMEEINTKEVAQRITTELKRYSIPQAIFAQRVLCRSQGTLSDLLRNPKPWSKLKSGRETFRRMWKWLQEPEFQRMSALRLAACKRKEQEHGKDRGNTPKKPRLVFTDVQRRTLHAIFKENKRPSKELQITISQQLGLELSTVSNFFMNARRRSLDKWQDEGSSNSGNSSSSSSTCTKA
Chain of Heat shock factor protein 1 (Homo sapiens) (Q00613 whole entry, looked up, the tested form may be a part): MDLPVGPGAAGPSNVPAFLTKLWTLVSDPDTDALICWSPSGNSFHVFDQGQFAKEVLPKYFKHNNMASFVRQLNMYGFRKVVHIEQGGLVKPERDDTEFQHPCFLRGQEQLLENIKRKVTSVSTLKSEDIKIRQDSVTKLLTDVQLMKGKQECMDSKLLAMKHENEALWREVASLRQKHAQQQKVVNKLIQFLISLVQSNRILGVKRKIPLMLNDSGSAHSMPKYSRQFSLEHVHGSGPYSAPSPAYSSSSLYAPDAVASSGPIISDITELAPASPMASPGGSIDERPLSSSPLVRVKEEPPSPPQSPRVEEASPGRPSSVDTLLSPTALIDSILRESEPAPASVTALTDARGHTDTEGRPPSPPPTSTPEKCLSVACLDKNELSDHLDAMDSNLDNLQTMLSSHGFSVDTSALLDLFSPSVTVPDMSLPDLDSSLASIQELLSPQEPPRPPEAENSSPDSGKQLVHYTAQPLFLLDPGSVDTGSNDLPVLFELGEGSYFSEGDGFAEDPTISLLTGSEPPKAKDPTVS

As to `CCOC(=O)N1CCC(=C2c3ccc(Cl)cc3CCc3cccnc32)CC1`, the outcome in test [1], in [2], in [4], in [5], in [6] and in test [7] was inactive. Besides, the outcome in [8], in [9], in test [10], in test [11], in [13] and in test [14] was inactive. Besides, the outcome in test [16] and in test [17] was inactive. Besides, the AC50 in test [3] was 6.7 µM (active); in [12], 7.19 µM (active); in test [15] it was 7.91 µM (active); in test [18], 10.7 µM (active); in test [19] it was 0.933 µM (active).
Turning to `COc1ccc(C(Cl)=C(c2ccc(OC)cc2)c2ccc(OC)cc2)cc1`, in [1], the AC50 was 21.8 µM (active). Also, the result in [2], in [3], in [4], in test [5], in test [6] and in [7] was inactive. Moreover, the call in test [8], in test [9], in [10], in test [11], in [12] and in test [14] was inactive. The outcome in test [15], in test [16], in test [17], in test [18] and in test [19] was inactive.
Turning to `C[Si](C)O[Si](C)(C)O[Si](C)(C)O[Si](C)C`, the result in test [1], in test [2], in test [3], in test [4], in test [6] and in test [7] was inactive. Further, the compound was classed as inactive in [8], in test [9], in [10], in [11], in test [12] and in test [14]. The compound was classed as inactive in test [15], in test [16], in test [17] and in test [18]. The AC50 in test [5] is 46.2 µM (active).
`C=CC(=O)OCCOC(=O)C=C`: the AC50 in test [1] is 27.3 µM (active); in test [3] it was 27.4 µM (active); in test [6], 27.2 µM (active); in [12] it was 25.6 µM (active); in test [18], 27.5 µM (active). In addition, the call in test [2], in test [4], in test [5], in test [7], in [8] and in test [9] was inactive. Besides, the outcome in test [10], in test [11], in test [13], in test [14], in [15] and in test [17] was inactive. In addition, in [19], the outcome was inactive.
Consider `OC1CCCC1`, for which the result in test [1], in test [2], in test [3], in [4], in test [5] and in test [6] was inactive. Besides, the compound was called inactive in test [7], in [8], in [9], in test [10], in test [11] and in test [12]. Further, the result in test [13], in [14], in test [15], in test [17], in test [18] and in [19] was inactive.
As to `COc1c2ccoc2cc2oc(=O)ccc12`, the outcome in test [1], in test [2], in test [3], in test [4], in [5] and in test [6] was inactive. Moreover, the call in test [7], in [8], in test [9], in test [10], in test [11] and in [12] was inactive. The compound was called inactive in test [14], in test [15], in [16], in test [17], in [18] and in [19].
Turning to `O=C(Nc1ccccc1SSc1ccccc1NC(=O)c1ccccc1)c1ccccc1`, the outcome in [1], in test [2], in [3], in [4], in [5] and in test [6] was inactive. Further, the compound was called inactive in test [7], in test [8], in test [9], in test [11], in [12] and in test [13]. Besides, the call in test [14], in [15], in test [18] and in [19] was inactive. In addition, the half-maximal activity concentration (AC50) in test [10] is 100 µM (active); in [17] it was 47.1 µM (active).
Regarding `Cc1ccc(N)c([N+](=O)[O-])c1`, the outcome in test [1], in test [2], in [3], in test [4], in test [5] and in test [6] was inactive. For the same compound, the compound was classed as inactive in [7], in [8], in test [9], in test [10], in test [11] and in test [12]. The compound was classed as inactive in test [13], in test [14], in test [15], in [17], in [18] and in test [19].
